# USP2a inh = qHTS Assay for Inhibitors of Ubiquitin-specific Protease USP2a Using CHOP2 as the Reporter. Ubiquitin carboxyl-terminal hydrolase 2 (Homo sapiens), O75604. USP2 core, Ub-CHOP2 coupled fluorogenic reporter, 485/531. Potency, µM (doses to about 38.3 µM), most hits filed as inhibitors. 330,000 compounds, 0.01% hits. AID 463254, 2010
# Target sequence (O75604 whole entry, looked up): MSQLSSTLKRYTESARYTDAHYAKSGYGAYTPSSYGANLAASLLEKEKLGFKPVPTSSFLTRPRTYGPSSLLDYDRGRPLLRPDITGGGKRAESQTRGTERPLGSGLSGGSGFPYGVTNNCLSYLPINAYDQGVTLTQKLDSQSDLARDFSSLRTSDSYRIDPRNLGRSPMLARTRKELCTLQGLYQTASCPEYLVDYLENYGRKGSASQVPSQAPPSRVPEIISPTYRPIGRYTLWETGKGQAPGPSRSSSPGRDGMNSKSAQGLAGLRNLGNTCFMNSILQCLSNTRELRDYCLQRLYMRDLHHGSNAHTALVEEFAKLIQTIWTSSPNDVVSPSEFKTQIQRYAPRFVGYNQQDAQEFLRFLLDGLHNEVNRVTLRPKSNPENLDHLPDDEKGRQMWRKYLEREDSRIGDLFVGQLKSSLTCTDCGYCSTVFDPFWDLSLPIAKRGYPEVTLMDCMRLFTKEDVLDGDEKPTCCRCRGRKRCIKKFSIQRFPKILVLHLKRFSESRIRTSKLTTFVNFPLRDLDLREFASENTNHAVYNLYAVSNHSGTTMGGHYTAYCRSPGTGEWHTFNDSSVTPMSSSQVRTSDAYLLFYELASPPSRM
#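 Cell-free coupled assay: 10nM USP2 core preincubated 30min RT with compound in Tris-HCl pH 8.0/CaCl2/CHAPS buffer, then 25nM Ub-CHOP2 and 25nM reporter substrate; fluorescence (Ex 485/Em 531) read after 60min RT, normalized to NEM inhibition, concentration-response curves fitted.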
# ClpP mod = qHTS Assay for Activators of ClpP. purified B. subtilis ClpP, FRET peptide cleavage, 20 min. AID 651965, 2013. Potency, µM (highest dose often 57.5 µM). ATP-dependent Clp protease proteolytic subunit (Bacillus subtilis (strain 168)), P80244. 340,000 compounds, 1.9% hits; active = well fitted falling curve with a large enough effect; inconclusive = small, poorly fitted or top-dose-only effect; inactive = no such curve, though single readings can be large or run the other way; also: the source files actives as falling curves though it sought activators and does not explain the sign; nearly all actives have a fitted effect of over 65% in size
#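 FRET quenching reversal measured ClpP activation: 10 microg/mL B. subtilis ClpP at pH 8 with the FRET-FV decapeptide, read at 430 nm after 320 nm excitation. The 20-min minus 0-min signal was scaled between DMSO/no-enzyme wells and ADEP (5.8 microM final).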
# MmCpn inh = Inhibitors of TCP-1 ring complex (TRiC) of Methanococcus maripaludis (MmCpn): qHTS | 330,000 compounds, 0.031% hits | Potency, µM (doses to about 76.9 µM), actives largely listed as inhibitors | AID 504842, 2011 | Chaperonin Mm-Cpn (Methanococcus maripaludis) | purified Mm-Cpn ATPase, ADP Transcreener TR-FRET; also: nearly all actives have a fitted effect of over 80% in size
#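 Purified archaeal chaperonin (25 nM final) was preincubated with compound for 10 min at 37°C, then ATP (10 uM final) was added for 30 min at 37°C in Tris pH 7.4/KCl/MgCl2/DTT buffer. ADP was quantified by HTRF Transcreener TR-FRET.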
# p53 reactivation = qHTS assay for re-activators of p53 using a Luc reporter; H1299 p53-A138V BP100-luciferase reporter, luminescence, 24 h; Potency, µM (series often up to 92.2 µM), most hits filed as activators; 320,000 compounds, 0.063% hits; AID 504706, 2011; also: nearly all actives have a fitted effect of over 45% in size
#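 p53-null H1299 cells stably carrying temperature-sensitive p53-A138V and a BP100-luciferase reporter were pinned with compounds (4-point, 1:5 series) and held 24 hrs at 37 deg C. Luminescence was read 10 min after detection reagent.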
# Eya2 inh = qHTS Assay for Inhibitors of the Phosphatase Activity of Eya2; recombinant Eya2, OMFP fluorescence dephosphorylation (OMFP is methylfluorescein phosphate); Protein phosphatase EYA2 (Homo sapiens), O00167; 330,000 compounds, 0.006% hits; Potency, µM (doses to about 76.9 µM), most hits filed as inhibitors
#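 Eya2 protein (added as 0.2 uM solution) was preincubated with compound for 10 min at ambient temperature in 50 mM HEPES pH 7.5, 50 mM NaCl, 5 uM MgCl2, 0.05% BSA, 1 mM DTT. OMFP (added at 50 uM) then reacted 10 min; fluorescence read at 485/525 nm.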
# Integrin act MD = qHTS for Activators of Integrin-Mediated Alleviation for Muscular Dystrophy; AID 624291, 2012; alpha7betagal myoblasts, beta-gal FDG fluorescence, 48 h; Potency, µM (titrated, usually from 38.3 µM), usual class: activators; 350,000 compounds, 0.064% hits; also: nearly all actives have a fitted effect of over 60% in size
#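 Alpha7betagal+/- myoblasts (passage 13) were plated 16-24 hr, then exposed to compounds (1:260 dilution of DMSO stock) for 48 hours at 37C. After MPER lysis, β-galactosidase reporter activity was read as FDG fluorescence (ex 480/em 540) after 30 minutes.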
# A number is an active result; . = inactive; ? = inconclusive; / = no result given; [ ] = another dose, or the depositor's remark. This is one part of a sample in which hits are shown more often than they occur. Unless noted, calls follow the shape of the dose curve; as a rule, active = well fitted curve in the direction sought with a large enough effect; inconclusive = small, poorly fitted or top-dose-only effect, or another doubt; inactive = no such curve, though single readings can be large; an effect the other way counts as inactive or inconclusive.
SMILES,USP2a inh,ClpP mod,MmCpn inh,p53 reactivation,Eya2 inh,Integrin act MD
COc1ccc(C(=O)c2c(-c3ccc(OC)cc3)oc3ccc(-c4ccc(OC)nc4)cc23)cc1,/,16µM,/,/,/,.
N#Cc1nc(-c2cccc3ccccc23)oc1NCC#CCOC(=O)c1cccs1,.,/,.,/,.,/
COCc1cc(C)nc(OCC(=O)N/N=C/c2ccco2)c1C#N,.,14µM,.,.,.,.
COc1ccc(Nc2c3c(nc4ccc(NC(=O)/C=C/c5cccc(OC)c5OC)cc24)CCCC3)cc1OC,/,.,/,/,/,/
N#CN=c1snc(-c2ccccc2)n1-c1ccc(Cl)cc1,/,.,/,/,/,/
O=C(NC1CCCCC1)c1cnn2c1NC(=C1CC1)C=C2C(F)F,/,.,/,/,/,/
CCOC(=O)c1ccc(N2CCN(c3cc(Cl)ccc3C)CC2)c(NC(=O)Nc2cccc(OC)c2)c1,/,.,/,/,/,/
Cc1cccn2c(=O)c3cc(C(N)=S)c(=N)n(CCCOC(C)C)c3nc12,.,15.8µM,.,.,.[15.4 µM],.
O=C(CNC(=O)c1ccccc1)NCC(=O)OCC(=O)c1ccc2ccccc2c1,/,.,/,/,/,/
COc1ccccc1OCCC(=O)OCC(=O)Nc1ccc(Br)cc1,.,28µM,.,.,.,.
O=C(NCCN1CCOCC1)c1c[nH]c2ccc(S(=O)(=O)N3CCOCC3)cc2c1=O,.,32µM,.,.,.,.
COc1ccc(CNc2nc(-c3ccccc3)nn2S(=O)(=O)c2ccccc2)cc1,/,.,/,/,/,/
Cc1cccc(-n2c(C)cc(C(=O)C(=O)Nc3ccccc3F)c2C)c1C,/,.,/,/,/,/
COC(=O)c1oc2nc(C)cc(C)c2c1N,.,28µM,.,.,.,.
Cc1ccc(CN2C(=O)c3ccccc3NC2c2ccccn2)cc1 (centres undefined),.,/,.,.,.,.
COc1cc(-c2n[nH]c(=O)o2)cc(OC)c1OC,.,16µM,.,.,.,.
CN(C)c1ccc(C(CNC(=O)c2ccccc2F)N2CCc3ccccc32)cc1 (centres undefined),/,.,/,/,/,/
CCCSC1=C(C#N)C(c2ccc(OC)cc2)C2=C(CC(C)(C)CC2=O)N1 (centres undefined),.,.,.,.,.,.
Cc1ccccc1-c1nc(-c2ccc(NC(=O)c3ccc4c(c3)OCO4)cc2)no1,.,.,.,.,.,.
Cc1cc(-c2csc(NC(=O)c3cccc(S(=O)(=O)N(C)C)c3)n2)c(C)n1-c1ccccc1,.,14.1µM,?,.,.,.
CCCC(=O)Oc1c(Sc2ccc(Cl)cc2)c(C)nn1-c1ccccc1,/,.,/,/,/,/
COc1cc(-c2nnc(SCC3(c4ccc(Br)cc4)OCCO3)o2)cc(OC)c1OC,.,28µM,.,.,.,.
CCc1ccc(-c2cc(C(=O)N3N=C(C(F)F)CC3(O)C(F)F)c3ccccc3n2)cc1 (centres undefined),.,22µM,?,?,.,.
COCCn1c(=O)[nH]c2cc(C(=O)NCC3CCCO3)ccc2c1=O (centres undefined),.,28.2µM,.,.,.,.
CSc1sc(C(=O)N2CCc3ccccc32)cc1S(=O)(=O)C(C)C,.,32µM,.,.,.,.
SMILES,USP2a inh,ClpP mod,MmCpn inh,p53 reactivation,Eya2 inh,Integrin act MD
Cc1ccccc1Cc1c(C)nc2c(C(=O)NCc3ccco3)cnn2c1C,.,31.6µM,.,.,.,.
O=C1C2C3C=CC(C3)C2C(=O)N1c1ccncc1 (centres undefined),.,?,.,.,.,.
c1ccc(Nc2c(-c3ccco3)nc3ccccn23)cc1,.,25.1µM,.,.,.,.
Cc1ccc(C2=Nc3ccccc3N(CC(=O)Nc3ccccc3C)C(=O)C2)cc1C,/,.,/,/,/,/
COc1cccc(S(=O)(=O)N2CCN(c3nc(-c4cccs4)nc4ccccc34)CC2)c1,/,.,/,/,/,/
COc1cc(/C=C2/C=Cc3ccccc32)ccc1N(C)C,/,.,/,/,/,/
C=C1C=C(C(F)F)n2ncc(C(=O)NCc3ccc(OC)cc3)c2N1,/,.,/,/,/,/
